Our source for the growth inhibition values is PubChem BioAssay (NCI).

A short description of experiment [1]: NCI Yeast Anticancer Drug Screen. Data for the rad50 strain (AID 155).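 Also: 0% = growth of vehicle-only cultures of the same strain.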 Particulars: S. cerevisiae rad50 strain growth inhibition, active compounds read high. The method, boiled down: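 Genetically altered yeast (DNA repair pathway); compound treatment; growth inhibition vs vehicle ctrl.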
Experiment [2] is described as follows: NCI Yeast Anticancer Drug Screen. Data for the mec2-1 strain (AID 157). Particulars: S. cerevisiae mec2-1 strain, active compounds read high. The method, boiled down:
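Mutant yeast (mec2-1) grown with compound; growth inhibition relative to vehicle control reported.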

Experiment [3] in a line: NCI Yeast Anticancer Drug Screen. Data for the sgs1 mgt1 strain (AID 161).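 Also: 0% = growth of cultures given vehicle only.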 The note with it: S. cerevisiae sgs1 mgt1 strain, active compounds read high. The method, boiled down:
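Percent growth inhibition was derived by comparing compound-exposed mutant yeast with vehicle-exposed cultures. The strain carries alterations in DNA damage repair.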

The nature of experiment [4]: NCI Yeast Anticancer Drug Screen. Data for the cln2 rad14 strain (AID 165).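 Also: 0% = growth equal to vehicle treated cultures.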 Particulars: S. cerevisiae cln2 rad14 strain, active compounds read high. The method, boiled down: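 Readout is yeast growth inhibition versus vehicle-treated controls, using a strain with cln2 and rad14 alterations exposed to compound.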
Experiment [5] is described as follows: NCI Yeast Anticancer Drug Screen. Data for the bub3 strain (AID 167). Particulars: S. cerevisiae bub3 mutant strain, active compounds read high. The method in brief:
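Yeast carrying a defined mutation is treated with each compound, and growth is compared with that of vehicle-exposed cells to give inhibition.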

Experiment [6] can be described thus: NCI Yeast Anticancer Drug Screen. Data for the mlh1 rad18 strain (AID 175). Particulars: S. cerevisiae mlh1 rad18 strain growth inhibition, active compounds read high. The method in brief:
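Genetically defined yeast (DNA repair-deficient) exposed to compounds; growth inhibition determined relative to vehicle.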

Where [7] appears, read: at 5.0 µM (retest, dose inferred, filed as 0.5).
Setting [8] is: at 50.0 µM (retest, dose inferred, filed as 5.0).

The panel holds about 79,000 compounds, 15% with a hit somewhere; the sample as a whole holds those more often. Unmarked numbers belong to inactive results. The source made the active and inactive calls. Rule as the data show it: active = growth inhibition above about 70%; inactive = the rest.

Turning to `O=C(CCN1CCCCC1)N1CCc2c([nH]c3ccccc23)C1c1cccnc1` (stereo not given), the growth inhibition in experiment [1] (setting [7]) is -8%; in experiment [1] (setting [8]) it was 8%; in experiment [1] (at 50.0 µM), 13.1%; in experiment [2] (setting [7]), 1%; in experiment [2] (setting [8]), 16%; in experiment [2] (at 50.0 µM) it was 1.2%. Besides, the growth inhibition in experiment [3] (setting [7]) was 0%; in experiment [3] (setting [8]), -8%; in experiment [3] (at 50.0 µM), -5.35%; in experiment [4] (setting [7]) it was 5%; in experiment [4] (setting [8]), 22%; in experiment [4] (at 50.0 µM), -6.8%. Moreover, the growth inhibition is 4% in experiment [5] (setting [7]); 46% in experiment [5] (setting [8]); -0.3% in experiment [5] (at 50.0 µM); 2% in experiment [6] (setting [7]); -4% in experiment [6] (setting [8]); -14.4% in experiment [6] (at 50.0 µM).
Consider `Nc1nc(-c2ccccn2)cc2c(Cl)cccc12`, for which the growth inhibition was 12% in experiment [1] (setting [7]); 90% (active) in experiment [1] (setting [8]); -2.3% in experiment [1] (at 50.0 µM); 23% in experiment [2] (setting [7]); 96% (active) in experiment [2] (setting [8]); -22.1% in experiment [2] (at 50.0 µM). Further, the growth inhibition was 21% in experiment [3] (setting [7]); 92% (active) in experiment [3] (setting [8]); 11.7% in experiment [3] (at 50.0 µM); 13% in experiment [4] (setting [7]); 75% (active) in experiment [4] (setting [8]); 3.7% in experiment [4] (at 50.0 µM). In addition, the growth inhibition is -8% in experiment [5] (setting [7]); 91% (active) in experiment [5] (setting [8]); 17.6% in experiment [5] (at 50.0 µM); 34% in experiment [6] (setting [7]); 96% (active) in experiment [6] (setting [8]); 8.75% in experiment [6] (at 50.0 µM).
Consider `FC(F)(F)c1ccc(-c2ccc(OCCN3CCCC3)cc2)cc1`, for which the growth inhibition in experiment [1] (setting [7]) is 30%; in experiment [1] (setting [8]) it was 50%; in experiment [1] (at 50.0 µM), 98.6% (active); in experiment [2] (setting [7]), 13%; in experiment [2] (setting [8]) it was 50%; in experiment [2] (at 50.0 µM), 99.5% (active). Moreover, the growth inhibition in experiment [3] (setting [7]) is 25%; in experiment [3] (setting [8]) it was 88% (active); in experiment [3] (at 50.0 µM), 99.4% (active); in experiment [4] (setting [7]), 28%; in experiment [4] (setting [8]), 40%; in experiment [4] (at 50.0 µM), 99.1% (active). The growth inhibition in experiment [5] (setting [7]) is 26%; in experiment [5] (setting [8]) it was 62%; in experiment [5] (at 50.0 µM), 99.4% (active); in experiment [6] (setting [7]), 29%; in experiment [6] (setting [8]), 68%; in experiment [6] (at 50.0 µM), 99.3% (active).
With `C=CS(=O)(=O)c1ccc(C)cc1`, the growth inhibition in experiment [1] (setting [7]) was 0%; in experiment [1] (setting [8]), 49%; in experiment [1] (at 50.0 µM), 84% (active); in experiment [2] (setting [7]) it was 6%; in experiment [2] (setting [8]) it was 70% (active); in experiment [2] (at 50.0 µM) it was 78.7% (active). Further, the growth inhibition was 7% in experiment [3] (setting [7]); 55% in experiment [3] (setting [8]); 81.4% (active) in experiment [3] (at 50.0 µM); 5% in experiment [4] (setting [7]); 31% in experiment [4] (setting [8]); 37.2% in experiment [4] (at 50.0 µM). The growth inhibition in experiment [5] (setting [7]) is 4%; in experiment [5] (setting [8]) it was 61%; in experiment [5] (at 50.0 µM), 75.8% (active); in experiment [6] (setting [7]), 6%; in experiment [6] (setting [8]), 87% (active); in experiment [6] (at 50.0 µM) it was 88.5% (active).
As for `CCN(CC)CCOc1c(Cl)c(Cl)c(Cl)c(Cl)c1Cl`, the growth inhibition is 23% in experiment [1] (setting [7]); 62% in experiment [1] (setting [8]); 71.7% (active) in experiment [1] (at 50.0 µM); 15% in experiment [2] (setting [7]); 77% (active) in experiment [2] (setting [8]); 57.5% in experiment [2] (at 50.0 µM). Further, the growth inhibition was 20% in experiment [3] (setting [7]); 88% (active) in experiment [3] (setting [8]); 86.8% (active) in experiment [3] (at 50.0 µM); -1% in experiment [4] (setting [7]); 80% (active) in experiment [4] (setting [8]); 48.5% in experiment [4] (at 50.0 µM). The growth inhibition in experiment [5] (setting [7]) was 1%; in experiment [5] (setting [8]), 56%; in experiment [5] (at 50.0 µM), 64.2%; in experiment [6] (setting [7]), 7%; in experiment [6] (setting [8]), 80% (active); in experiment [6] (at 50.0 µM), 71.8% (active).
For `CCCCCCCCCCCC(=O)N(CCCCCCCCC)CC(O)C(O)C(OC1OC(CO)C(O)C(O)C1O)C(O)CO` (stereo not given), the growth inhibition in experiment [1] (setting [7]) was 0%; in experiment [1] (setting [8]) it was 97% (active); in experiment [1] (at 50.0 µM), 82.5% (active); in experiment [2] (setting [7]) it was -2%; in experiment [2] (setting [8]), 95% (active); in experiment [2] (at 50.0 µM), 85% (active). The growth inhibition was -36% in experiment [3] (setting [7]); 96% (active) in experiment [3] (setting [8]); 85.7% (active) in experiment [3] (at 50.0 µM); -17% in experiment [4] (setting [7]); 91% (active) in experiment [4] (setting [8]); 66.5% in experiment [4] (at 50.0 µM). Further, the growth inhibition in experiment [5] (setting [7]) was 6%; in experiment [5] (setting [8]), 96% (active); in experiment [5] (at 50.0 µM) it was 86.3% (active); in experiment [6] (setting [7]) it was 1%; in experiment [6] (setting [8]), 97% (active); in experiment [6] (at 50.0 µM), 62%.
As to `CN(C)CCCNc1cc(O)c2c(c1O)C(=O)c1ccccc1C2=O`, the growth inhibition in experiment [1] (setting [7]) is 22%; in experiment [1] (setting [8]), 98% (active); in experiment [1] (at 50.0 µM), 99.2% (active); in experiment [2] (setting [7]), 18%; in experiment [2] (setting [8]) it was 94% (active); in experiment [2] (at 50.0 µM), 97.6% (active). Besides, the growth inhibition in experiment [3] (setting [7]) was 26%; in experiment [3] (setting [8]), 96% (active); in experiment [3] (at 50.0 µM) it was 98.3% (active); in experiment [4] (setting [7]), -16%; in experiment [4] (setting [8]) it was 94% (active); in experiment [4] (at 50.0 µM) it was 94.8% (active). Further, the growth inhibition in experiment [5] (setting [7]) is 13%; in experiment [5] (setting [8]) it was 97% (active); in experiment [5] (at 50.0 µM) it was 98.3% (active); in experiment [6] (setting [7]), 16%; in experiment [6] (setting [8]), 98% (active); in experiment [6] (at 50.0 µM), 99% (active).
On to `O=C(O)C(O)Cc1ccc(O)cc1` (stereo not given), for which the growth inhibition is -150% in experiment [1] (setting [7]); -144% in experiment [1] (setting [8]); -3.2% in experiment [1] (at 50.0 µM); -46% in experiment [2] (setting [7]); -51% in experiment [2] (setting [8]); 1.1% in experiment [2] (at 50.0 µM). Also, the growth inhibition in experiment [3] (setting [7]) was -61%; in experiment [3] (setting [8]), -61%; in experiment [3] (at 50.0 µM), 3.7%; in experiment [4] (setting [7]), -62%; in experiment [4] (setting [8]), -69%; in experiment [4] (at 50.0 µM) it was 39.2%. Further, the growth inhibition was -70% in experiment [5] (setting [7]); -86% in experiment [5] (setting [8]); -13.3% in experiment [5] (at 50.0 µM); -140% in experiment [6] (setting [7]); -122% in experiment [6] (setting [8]); -6.4% in experiment [6] (at 50.0 µM).
`CCCCCCCCCCCCSCCCN`: the growth inhibition in experiment [1] (setting [7]) is -6%; in experiment [1] (setting [8]) it was 99% (active); in experiment [1] (at 50.0 µM), 99.2% (active); in experiment [2] (setting [7]), -3%; in experiment [2] (setting [8]), 99% (active); in experiment [2] (at 50.0 µM), 99.5% (active). Besides, the growth inhibition in experiment [3] (setting [7]) was -1%; in experiment [3] (setting [8]), 99% (active); in experiment [3] (at 50.0 µM) it was 99.2% (active); in experiment [4] (setting [7]), -9%; in experiment [4] (setting [8]), 99% (active); in experiment [4] (at 50.0 µM), 99.5% (active). In addition, the growth inhibition in experiment [5] (setting [7]) is -5%; in experiment [5] (setting [8]), 99% (active); in experiment [5] (at 50.0 µM) it was 99.5% (active); in experiment [6] (setting [7]) it was -9%; in experiment [6] (setting [8]), 99% (active); in experiment [6] (at 50.0 µM) it was 99.5% (active).
With `CCCCCCCCCCCC(=O)[O][Sn]([CH2]C)([CH2]C)[O]C(=O)CCCCCCCCCCC`, the growth inhibition in experiment [1] (setting [7]) was 7%; in experiment [1] (setting [8]), 5%; in experiment [1] (at 50.0 µM), 79.3% (active); in experiment [2] (setting [7]), 2%; in experiment [2] (setting [8]), 2%; in experiment [2] (at 50.0 µM) it was 88.3% (active). Moreover, the growth inhibition was 3% in experiment [3] (setting [7]); 44% in experiment [3] (setting [8]); 95.8% (active) in experiment [3] (at 50.0 µM); 5% in experiment [4] (setting [7]); 0% in experiment [4] (setting [8]); 48.1% in experiment [4] (at 50.0 µM). Further, the growth inhibition in experiment [5] (setting [7]) is 3%; in experiment [5] (setting [8]), -7%; in experiment [5] (at 50.0 µM) it was 16.4%; in experiment [6] (setting [7]), 4%; in experiment [6] (setting [8]), 12%; in experiment [6] (at 50.0 µM), 88.7% (active).
